# Test results published in paper PMC5540273 (PLoS ONE, 2017).
# How the values were obtained:
# Details in all cases: concentration: 1 μM, replicates: in singlicate; n = 1
# MERTK = tested on: MERTK
# MET = tested on: MET
# MINK = tested on: T1, MINK
# T1 construct: gene MINK1
# MKK7 = tested on: MKK7
# MKNK1 = tested on: MKNK1
# MKNK2 = tested on: MKNK2
# MLCK = tested on: T2, MLCK
# T2 construct: gene MYLK3
# MLK1 = tested on: T3, MLK1
# T3 construct: gene MAP3K9
# MLK2 = tested on: MLK2
# MLK3 = tested on: MLK3
# MRCKA = tested on: MRCKA
# MRCKB = tested on: T4, MRCKB
# T4 construct: gene CDC42BPB
# MST1R = tested on: MST1R
# MST1 = tested on: T5, MST1
# T5 construct: gene STK4
# MST2 = tested on: T6, MST2
# T6 construct: gene STK3
# MST3 = tested on: T7, MST3
# T7 construct: gene STK24
# MST4 = tested on: MST4
# MTOR = tested on: MTOR
# MUSK = tested on: MUSK
# MYLK2 = tested on: MYLK2
# 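Also: KINOMEscan kinase panel screen.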
SMILES,%Inh (MERTK) [%],%Inh (MET) [%],%Inh (MINK) [%],%Inh (MKK7) [%],%Inh (MKNK1) [%],%Inh (MKNK2) [%],%Inh (MLCK) [%],%Inh (MLK1) [%],%Inh (MLK2) [%],%Inh (MLK3) [%],%Inh (MRCKA) [%],%Inh (MRCKB) [%],%Inh (MST1R) [%],%Inh (MST1) [%],%Inh (MST2) [%],%Inh (MST3) [%],%Inh (MST4) [%],%Inh (MTOR) [%],%Inh (MUSK) [%],%Inh (MYLK2) [%]
Cl.O=S(=O)(c1cccc(F)c1)c1ccc(Nc2ncnc3cc(Br)sc23)cc1Cl [GSK306886],37,0,0,0,11,11,0,0,0,2,18,9,20,0,9,2,0,12,8,3
COc1cc2c(Nc3cccc(NC(=O)c4ccccc4)c3)ncnc2cc1OCCCN1CCOCC1 [GSK223810],20,1,0,0,23,9,0,0,23,13,15,4,0,4,0,10,0,6,1,0
Nc1n[nH]c2nnc(-c3ccccc3)cc12 [SB-517389],13,0,23,0,77,12,86,0,0,0,16,0,27,0,5,0,0,14,8,13
CCC(CC)(CC)n1cnc2c(N)ncnc21 [SKF-97620],40,0,15,0,0,10,0,0,3,1,0,13,0,6,7,10,30,14,11,19
CS(=O)(=O)CCNCc1nc(-c2ccc3ncnc(Nc4ccc(OCc5cccc(F)c5)c(Cl)c4)c3c2)cs1.Cl [GW583340],0,0,0,0,0,0,0,0,0,0,0,0,38,0,8,15,0,4,0,0
Nc1nc(-c2cccnc2)c(-c2ccnc3ccccc23)s1 [GW684083],0,0,51,0,1,0,30,0,0,7,0,0,18,4,10,10,0,27,11,0
CCn1c(-c2ccncc2)nc2cnccc21 [SB-735216],0,1,19,5,5,33,0,8,0,0,23,0,27,0,0,0,13,0,5,15
FC(F)(F)c1ccc(-c2nn3ncccc3c2-c2ccnc(Nc3cccc(C(F)(F)F)c3)n2)cc1 [GW828205],1,21,12,0,0,0,0,4,0,0,31,17,0,0,21,0,0,0,0,0
CNc1nccc(-c2c(-c3ccc(F)cc3)ncn2CCCN2CCOCC2)n1 [SB-222516],19,3,15,0,3,0,1,33,10,0,8,0,0,0,14,14,0,11,0,0
Cl.c1ccc(Cn2ccc3cc(Nc4ncnc5ccccc45)ccc32)cc1 [GW275568],0,2,12,7,6,12,0,0,0,13,7,11,43,0,22,17,0,16,11,19
